Screens as filed in PubChem BioAssay.
FBW7 act – activators of human E3 ligase FBW7; Q969H0; AlphaScreen FBW7–phospho-cyclin E peptide binding, activator screen; normalized activity (activation), % at 26.1 µM; 650,000 tested, 0.13% active; AID 1259310; in the data active = normalized activity above about 1.9%;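 note: purified mutant Fbw7 with reduced substrate affinity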
Target sequence (Q969H0 whole entry, looked up): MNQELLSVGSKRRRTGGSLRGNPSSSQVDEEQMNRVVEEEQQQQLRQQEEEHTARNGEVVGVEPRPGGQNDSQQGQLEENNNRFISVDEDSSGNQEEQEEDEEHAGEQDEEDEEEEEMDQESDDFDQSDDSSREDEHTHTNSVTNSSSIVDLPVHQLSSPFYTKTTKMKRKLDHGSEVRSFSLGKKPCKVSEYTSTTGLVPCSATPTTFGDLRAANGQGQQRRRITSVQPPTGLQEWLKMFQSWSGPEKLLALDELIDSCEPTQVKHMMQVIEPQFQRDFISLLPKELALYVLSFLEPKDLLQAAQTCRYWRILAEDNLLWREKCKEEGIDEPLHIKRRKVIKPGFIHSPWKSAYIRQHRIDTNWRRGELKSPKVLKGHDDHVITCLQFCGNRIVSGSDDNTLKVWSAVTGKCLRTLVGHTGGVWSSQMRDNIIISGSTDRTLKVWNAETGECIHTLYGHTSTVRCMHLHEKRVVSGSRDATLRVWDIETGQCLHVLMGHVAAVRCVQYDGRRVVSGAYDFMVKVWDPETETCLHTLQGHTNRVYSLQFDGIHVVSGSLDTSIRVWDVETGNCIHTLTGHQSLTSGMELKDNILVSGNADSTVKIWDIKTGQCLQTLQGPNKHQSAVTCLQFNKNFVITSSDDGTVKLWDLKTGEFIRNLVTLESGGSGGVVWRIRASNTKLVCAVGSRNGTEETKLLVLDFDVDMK
TEAD-YAP inh – TEAD-YAP interaction inhibition; HEK-TIYL cells, TEAD-Gal4/YAP UAS-luciferase luminescence; inhibition, % at 9.12 µM; 640,000 tested, 1.4% active; AID 1259422; in the data active = inhibition above about 32%;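 note: 0% = median of test compound wells and 100% = reference inhibitor wells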
MITF inh – blocks human microphthalmia-associated transcription factor; O75030; AlphaScreen MITF homodimerization, bead proximity signal; inhibition, % at 2.6 µM; 650,000 tested, 0.91% active; AID 1259374; in the data active = inhibition above about 50%;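 note: 0% = vehicle wells with protein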
GPR151 activ – activators of human GPR151; Q8TDV0; PathHunter beta-arrestin GPR151 cells, luminescence; 650,000 tested, 1% active; activation, % at 11.2 µM; in the data active = activation above about 4.9%;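 note: 0% = median of compound wells and 100% = cells with positive control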
* hit, by the source's call. Shown are actives, neighbours in structure and some others; about 3.5% of the full set was active somewhere.

SMILES	FBW7 act	TEAD-YAP inh	MITF inh	GPR151 activ
O=C(O)C12C[C@H]3C[C@@H](C1)CC(n1ncc(Nc4cccc(Cl)c4)c(Cl)c1=O)(C3)C2	0	11	15	0
CC1(c2ccc(Cl)cc2)NC(=O)NC1=O (stereo not given)	0	1	-15	-2
CCOC(=O)c1cnc2c(Cl)c(Cl)ccc2c1NC1CCCCC1	0	-6	-3	-1
COc1ccc(S(=O)(=O)Oc2cccc3ccc(C)nc23)cc1OC	1.9*	9	10	4
COc1ccc(CN2CCC(n3nccc3NC(=O)Nc3ccccc3C)CC2)cc1OC	0	5	1	0
O=C(O)CCc1ccc(-c2ccc(Br)cc2)o1	0	-4	56*	-2
CC(=O)N1c2ccccc2NC2=C(C(=O)CCC2)C1c1cccc(Br)c1 (stereo not given)	0	37*	-11	-1
CN(C)c1ccc(-c2nc3cc(NC(=O)c4ccc(Br)cc4)ccc3o2)cc1	0	-17	-1	-1
COc1ccc(CC(=O)NCc2ccc(F)cc2)cc1	0	46*	6	0
Cc1cc(I)cnc1NC(=O)c1ccccc1[N+](=O)[O-]	0	58*	7	0
CN(C)CCNc1ccnc2c(-c3cc4ccccc4o3)cnn12	1	68*	-2	-2
CC(=O)Oc1ccc(-c2ccc(C(=O)OCC(=O)c3ccc(Br)cc3)cc2)cc1	0	4	15	-1
Cc1nc2ncnn2c(NCC2CCCCC2)c1C	0	1	47	4
Cc1ccc(-c2ncn(-c3ccc(Nc4ncc5cccc(-c6ccc7c(c6)OCO7)c5n4)cc3)n2)cn1	1	1	3	0
COc1ccc(C(c2c(C)[nH]c3ccccc23)c2c(C)[nH]c3ccccc23)cc1C	0	3	14	1
Oc1ccc(CCNc2nc(Nc3ccncc3)nc3c2ncn3-c2ccccc2)cc1	0	56*	-4	1
Cc1nc2ccccc2n1CC1CCN(S(=O)(=O)/C=C/c2ccccc2)CC1	0	33*	-3	0
CCOC(=O)c1ccc2c(c1)N(CC(=O)Nc1ccccc1)C(=O)C(C)(C)O2	0	-11	0	0
COc1cccc(N2CCN(C(=O)c3ccc(CS(=O)c4ccc(C)cc4)o3)CC2)c1 (stereo not given)	0	63*	-6	0
c1ccc(CCNc2ccc3ncc(-c4ccc5c(c4)OCO5)n3n2)nc1	0	48*	-9	0
O=C(N/N=C/c1ccc(/C=N/NC(=O)c2ccc(O)c(O)c2)cc1)c1ccc(O)c(O)c1	-1	-6	107*	2
COC(=O)c1ccc(/C=N/NC(=O)c2ccoc2C)cc1	0	35*	-7	-9
CN(C)C(=O)c1cc(-c2cn[nH]c2)ccc1NC(=O)C1COc2ccc(F)cc2C1 (stereo not given)	1	-2	15	0
Cc1cccc(NC(=O)CSc2nc(C)cc(C(F)(F)F)c2C#N)n1	1	88*	14	-2
COc1ccc(Br)cc1CN(C)CCc1ccccn1	0	13	47	0
SMILES	FBW7 act	TEAD-YAP inh	MITF inh	GPR151 activ
COc1ccc(NS(=O)(=O)c2ccc(F)cc2)c(OC)c1	0	15	8	0
COc1ccc(S(=O)(=O)Nc2cccnc2)cc1C	0	16	0	-1
CN(C)c1cc(F)cc(-c2ccnc(Nc3ccc(-n4cnc(N5CCC(O)CC5)n4)cc3)n2)c1	0	65*	-9	3
COc1ccc(NCC(=O)n2nc(C)cc2C)cc1	0	13	0	1
CN(C)c1ccc(C(=O)Nc2ccccc2C(N)=O)cc1	0	52*	-18	-5
COc1ccc(-c2csc3nc(C)n(CCO)c(=O)c23)cc1	0	-1	3	0
Cc1cc(C)c(S(=O)(=O)Nc2ccc3c(c2)CC2(O3)N(C)c3ccccc3C2(C)C)c(C)c1 (stereo not given)	0	-17	-12	1
O=C(O)CCCNC(=O)Cc1c[nH]c2ccccc12	0	-5	-7	1
COc1cc(C(Nc2cc(C)ccn2)c2ccc3ccc(C)nc3c2O)cc(OC)c1OC (stereo not given)	0	68*	21	1
CC(=O)NC(C(=O)NC(Cc1ccccc1)C(N)=O)C(C)C (stereo not given)	2.0*	-1	8	1
O=C1CCCN1CCCNc1nc(-c2ccc(N3CCOCC3)nc2)nc2c1ncn2-c1ccsc1	0	48*	-10	-2
O=C(NCCO)c1cccc(-c2cnc3c(Nc4cccc(C(F)(F)F)c4)nccn23)c1	0	-5	-10	-1
O=C(CCl)N(Cc1cccs1)C1CCS(=O)(=O)C1 (stereo not given)	0	60*	3	-1
CCOc1cccc2c1OC(c1ccc(OC)cc1)N1N=C(c3cccc(OC)c3)CC21 (stereo not given)	0	47*	-7	-2
COc1cc(NC(=O)C[n+]2cccc(O)c2)cc(OC)c1	0	7	-13	-1
C=CCn1c(C)cc(C2=NNC(=NC3CC3)SC2)c1C	0	95*	18	-1
Cc1ccc2[nH]c3c(c2c1)CCNC31CCN(C(=O)N[C@@H](C)c2ccccc2)CC1	0	-16	16	1
O=C(NCC1CCCN(Cc2ccccc2-c2ccco2)C1)c1ccc2c(c1)OCO2 (stereo not given)	0	-7	-17	0
Cc1cc(C)n2nc(C(=O)N/N=C/c3cc(Cl)cc([N+](=O)[O-])c3O)nc2n1	-1	1	9	-1
COc1ccc(NC(=O)c2cc([N+](=O)[O-])ccc2O)cc1	1	86*	-7	-10
O=C(COC(=O)c1cc(=O)c2ccccc2o1)c1cccc(Br)c1	0	2	8	-1
CCOc1ccc(Nc2nc(N)c(C(=O)c3cccc(OC)c3)s2)cc1	0	61*	3	-1
CC1=CC(C)(C)N2C(=O)C3(Nc4ccccc4CO3)c3cc(C)cc1c32 (stereo not given)	0	1	31	-2
CCn1c(C)nc2cc(C(=O)N/N=C(\C)c3ccc4c(c3)OCO4)ccc21	0	-19	2	0
CCN(CC)CCN1C(=O)C2(SC(NC(C)=O)=NN2C(C)=O)c2cc(C)ccc21 (stereo not given)	0	-2	2	0
COCCNC(=S)Nc1ccc(F)cc1	0	11	6	0
CC(C)n1cnc2c(Nc3ccc(N4CCOCC4)cc3)nc(Nc3ccc(-n4ccnc4)cc3)nc21	0	50*	3	4
COCC(C)n1c(C)cc(C(=O)COC(=O)c2c(OC)cccc2OC)c1C (stereo not given)	0	22	10	-2
COc1cccc(-c2nnc3n2N=C(c2ccc(O)c(O)c2)CS3)c1	0	58*	6	0
